Measured values published in ChEMBL document CHEMBL3988442, “University of Dundee, Small-Polar-MMV Screening Library” (2021).
The campaign covered roughly 48,000 compounds. About 13,000 (27%) showed an effect of 50% or more. The list shows a part of the results.

These compounds were tested on Wolbachia pipientis (assay: Anti-Wolbachia Cell-Based Screen). Details: 5 µM.
Format: functional
Design: scale not given: in the data most compounds retested in dose-response had high values

Row | SMILES | Percent Effect [%]
1 | Fc1ccccc1CC1CCN(Cc2cscn2)CC1 | 12.39
2 | CC(=O)N1C[C@@H](F)[C@@H](OCc2nc3ccc(C#N)cc3[nH]2)C1 | -0.3332
3 | CCc1ccccc1C(=O)NS(=O)(=O)CCCC#N | -10.54
4 | O=C(O)C(F)(F)F.O=C(O)C(F)(F)F.c1cc2c(cc1CN1CC[C@H]3CO[C@H](CN4CCCC4)[C@H]3C1)OCO2 | -12.98
5 | O=C(Cc1ccsc1)N1CCCC(CNS(=O)(=O)Cc2ccccc2)C1 (stereo unspecified) | -10.03
6 | O[C@@]1(Cn2cnc(Cl)c2Cl)CCCN2CCCC[C@@H]21 | 101.1
7 | COCCN(Cc1coc(-c2ccc(OC)cc2)n1)C1CC1 | 2.104
8 | CCC(C)c1ccc(NC(=O)C2CCN(C(=O)COC)CC2)cc1 (stereo unspecified) | -13.47
9 | CCCOc1ccc(CN)c(OC(F)F)c1 | 2.024
10 | OC1(CNC2CCN(c3ccccn3)CC2)CCc2ccccc21 (stereo unspecified) | 6.779
11 | COCCN1CCCC2(CCN(c3nccnc3N(C)C)C2)C1=O (stereo unspecified) | -5.787
12 | O=C(NCCCO)Nc1ccccc1 | -6.748
13 | CC(=O)N(Cc1noc(C)n1)C1CCN(Cc2cc(C)on2)C1 (stereo unspecified) | 0.668
14 | Cc1cc(NC(=O)CN2CCCC(Cn3cncn3)C2)on1 (stereo unspecified) | 0.4633
15 | CC(=O)N1CCN([C@@H]2CN(C(=O)c3ccccc3C)C[C@H]2O)CC1 | 166
16 | CC1CCN(C(=O)[C@H]2CC[C@@H]3[C@@H](CCN3Cc3nccs3)O2)CC1.O=C(O)C(F)(F)F | 83.2
17 | Cc1csc(CCNC(=O)c2ccc(N(C)C)c(F)c2)n1 | -10.73
18 | CC(C)(C)c1n[nH]cc1CNCC1CCN(C2CC2)C1.Cl (stereo unspecified) | 3.787
19 | COCCn1cnc2ccc(NC(=O)c3ccc(OC)cc3)cc2c1=O | 162.9
20 | COc1cc(F)ccc1C(C(=O)O)N(C)Cc1ccon1 (stereo unspecified) | 19.52
21 | CC(C)[C@H]1CN(C2Cc3ccccc3C2)C[C@@H]1NS(C)(=O)=O | 7.531
22 | CN(C)C(=O)c1noc2c1CN(C(=O)CCC1CCCCN1C)CC2 (stereo unspecified) | 11.84
23 | CCCC(O)CN1CCC(=O)N(Cc2ccccc2)Cc2ccccc21 (stereo unspecified) | 123.8
24 | O=C(Cc1ccccn1)N1C[C@@H]2CC[C@H](C1)N(Cc1ccccc1)C2=O | -26.39

Row | SMILES | Percent Effect [%]
25 | Cc1cnccc1CN(C)Cc1c[nH]nc1-c1ccc(F)cc1F | -6.627
26 | CC(C)(C)C(=O)N1CCC(n2nc(-c3ccco3)ccc2=O)CC1 | 101.2
27 | CC(C)Nc1cc(N2CCC(n3cc(C4CC4)nn3)CC2)ncn1 | 77.15
28 | CCn1ncnc1CN(C/C=C/c1ccccc1)CCOC | 8.107
29 | O=C(C1CCC1)N1CCO[C@H]2[C@H](OCCCn3cccn3)CC[C@@H]21.O=C(O)C(F)(F)F | 102.2
30 | O=C(Cc1ccc(F)cc1)N1CCCCC1c1ccn2ccnc2n1 (stereo unspecified) | -3.373
31 | Cc1cccc(CNCc2ccc(NC(=O)NC(C)C)cc2)c1 | 97.74
32 | Cc1cc(C(F)(F)F)nc(CNC(=O)CCC2CCCN(C)C2)n1 (stereo unspecified) | 9.588
33 | CS(=O)(=O)NC1CCN(Cc2coc(-c3ccccc3)n2)CC1 | -0.3699
34 | CCOCCCC(=O)NS(=O)(=O)c1ccc(C)s1 | -11.1
35 | Cc1cc(C)n(CC2CCCN2C(=O)c2ccc3ccccc3n2)n1 (stereo unspecified) | 90.81
36 | Cc1cc(NC(=O)CNC(C)(C)c2ccc3c(c2)OCO3)on1 | 4.007
37 | O=C(NCc1ccc2[nH]c(=O)[nH]c2c1)c1ccc(CN2CCCC2)o1 | -9.598
38 | COCCC(=O)N1CCC2(CCN(Cc3cccc(F)c3)CC2)CC1.O=C(O)C(F)(F)F | -14.44
39 | COCC(=O)NC[C@H]1CC[C@H](c2ccnc3ncnn32)CC1 | 112
40 | O=C(O)C(F)(F)F.O=C(c1ccco1)N1CCCC2(CCN(c3nncs3)C2)C1 (stereo unspecified) | 102.9
41 | O=C(c1cc[nH]n1)N(Cc1ccccc1)CC1CCC1 | -1.584
42 | O=C(NCc1ccc(-n2cncn2)nc1)c1cc[nH]n1 | 86.29
43 | CCC(C)(C)C(=O)NCCCOC1CCOC1 (stereo unspecified) | -11.1
44 | Cn1ccnc1CN1CCN(c2ccc(C#N)cn2)CC1 | -0.9775
45 | O=C(c1cnccn1)N1C[C@@H]2[C@@H](C1)OCC(=O)N2CC1CCCC1 | -6.759
46 | CN1CCC(N2CC[C@H](c3nc4ccc(C(F)(F)F)cc4[nH]3)C2)CC1 | -1.878
47 | COc1cc(NCCNC(=O)c2cc[nH]c2C)cc(OC)c1 | -11.29
48 | COc1ccccc1OC1CCN(C(=O)c2cnc(C)s2)CC1 | 3.926

Row | SMILES | Percent Effect [%]
49 | CCC(NC(=O)C(C)C)c1ccccc1C (stereo unspecified) | 112
50 | COc1ccc(-c2cc(C3CCN(C(C)=O)CC3)ccn2)cc1 | 135.1
51 | O=C(c1cn(-c2cc(N3CCSCC3)ncn2)cn1)N1CCOCC1 | 2.163
52 | Cc1nc(CN(C)C2CCN(Cc3ccc(C(N)=O)cc3)C2)no1 (stereo unspecified) | 137.1
53 | CC(C)c1ocnc1C(=O)NC1(c2cccc(F)c2)CCOCC1 | -15.1
54 | N#CC1(C(=O)Nc2ccc(OC(F)F)cc2)CCCC1 | -4.632
55 | COc1ccc(CN2Cc3cn(C)nc3C(COCC3CC3)C2)cc1 (stereo unspecified) | 10.23
56 | COc1cccc(OC2CN(C(=O)Cn3nc4ccccc4n3)C2)c1 | -0.01054
57 | COc1ccc2c(c1)CN(Cc1ccco1)C(=O)CCN2CC(C)(C)O | 126.9
58 | COC1CCN(S(=O)(=O)N2CC(c3ccccc3)C(C)(C)C2)CC1 (stereo unspecified) | 17.09
59 | COCC1c2nnn(C)c2CCN1C(=O)c1ccc(OC)c(F)c1 (stereo unspecified) | 111.1
60 | O=c1cc(-c2cc(O)cc(CCC3CCCCN3)c2)cc[nH]1 (stereo unspecified) | 29.58
61 | CC(=O)Nc1ncc(S(=O)(=O)Nc2ccc(F)cc2F)s1 | 11.75
62 | CS(=O)(=O)Cc1ccc(CNc2ncc(C#N)cc2Cl)cc1 | -4.102
63 | CCOC1COC2(CCN(S(=O)(=O)c3cccc(F)c3)CC2)C1 (stereo unspecified) | -12.88
64 | COc1cc(F)ccc1NC(=O)NC(C)C(=O)NC(C)(C)C (stereo unspecified) | -5.015
65 | Cc1cnc(C(=O)N2CCN(C(=O)CC(C)C)[C@@H]3CS(=O)(=O)C[C@@H]32)cn1 | -11.52
66 | Cc1nn(C)c(C)c1CN(Cc1cccn1-c1cccnc1)C(C)C | -3.784
67 | COc1ccc(C(CNS(=O)(=O)c2cn(C)nc2C)N2CCCC2)cc1.Cl (stereo unspecified) | 105.6
68 | COc1cccc(-c2cc(CN)ccc2F)c1F | -9.579
69 | CNC(=O)CCC(=O)N1CCOC(c2ccc3cc(OC)ccc3c2)C1 (stereo unspecified) | 9.004
70 | Cc1ccc(CNCc2ccc(N3CCC(CO)CC3)nc2)c(C)c1.Cl | 6.349
71 | CCCC(=O)Nc1cc(C(=O)NC(C)Cc2ccncc2)ccc1C (stereo unspecified) | 2.128
72 | O=C(O)C(F)(F)F.O=C1CC[C@@H]2[C@@H](CCN2C(=O)c2ccsc2)N1Cc1ccncc1 | -34.69

Row | SMILES | Percent Effect [%]
73 | CC(C)NC(=O)NC[C@H]1OC[C@@H](NCc2ccc(F)cc2)[C@@H]1O | 8.979
74 | Cc1cccc(C(=O)NCc2ccc(S(N)(=O)=O)cc2)n1 | -0.8879
75 | CC(=O)N1CCC(c2nn(C)c(=O)n2-c2ccccc2)CC1 | -1.019
76 | CSc1nnc(C2CCN(C(=O)N3CCCC3)CC2)n1C | 86.99
77 | Cc1ccc(NC2CCN(C(=O)COC3CCCCC3)CC2)nn1 | 112.2
78 | O=C(Cc1cccnc1)N1CCC2(CC1)CCN(C1CCOCC1)C2.O=C(O)C(F)(F)F.O=C(O)C(F)(F)F | -0.7381
79 | COc1ccc(CC(=O)N2CC[C@@H]3CN(C)S(=O)(=O)[C@@H]3CC2)cc1 | 96.9
80 | COCC(=O)N1CCC2(CC1)CNc1ccc(F)cc12.O=C(O)C(F)(F)F | 7.249
81 | Cc1ccc(C(=O)N2CCSCC2)cc1NC(=O)Cn1cncn1 | -1.948
82 | CCCc1nnc(NC2CCN(C3CCCC3)CC2)o1 | -6.832
83 | Cc1cn(CC(=O)NC2CCN(S(C)(=O)=O)CC2)c2ccccc12 | -0.9919
84 | CCCS(=O)(=O)N(C)C(=O)CCc1ccsc1 | -1.511
85 | CCOc1ccc(Cl)c(C(=O)NCc2ccc(C(=O)NC)cc2)n1 | -13.09
86 | CN1CCN(C(=O)c2cccc(S(=O)(=O)NCC3(C)COC3)c2)CC1 | -15.33
87 | O=C(NCCCC(=O)N1Cc2ccccc2C1)NCc1cccnc1 | 2.963
88 | Cc1oc(-c2ccsc2)nc1CN1CC[C@@H]2CCCC[C@H]2C1 | 16.57
89 | C[S+]([O-])CCCNC(=O)c1cc(Br)c2c(c1)OCCO2 (stereo unspecified) | -5.642
90 | O=C(C1CCCc2[nH]ncc21)N1CCCC1 (stereo unspecified) | -1.484
91 | COC(=O)c1ccc(NC(=O)[C@@H]2CCCN2C(=O)c2ccco2)s1 | -1.409
92 | Cc1ccc(S(=O)(=O)N2CC(C)Oc3ncccc32)c(F)c1 (stereo unspecified) | -7.297
93 | COCc1ncn2c1CN(C(=O)c1ccc[nH]1)CC2 | 111
94 | Cc1nccc(C(=O)N2CCOC(c3nc(C(C)C)n[nH]3)C2)n1 (stereo unspecified) | 122.6
95 | O=C(NCC1CC1)[C@@H]1CCO[C@@H]2CCN(c3ncccn3)C[C@@H]21.O=C(O)C(F)(F)F | -3.49
96 | CCc1nccn1-c1cncc(C2CCCN2CC(=O)N2CCCC2)n1 (stereo unspecified) | 115.3
